# Rows were chosen to be rich in hits. Some 2.8% of all compounds tested hit in one or more screens of this group.
# JMJD2C inh = blocks human GASC-1 demethylase activity; GST-JMJD2C(1-420) H3K9me3 demethylation, DELFIA europium; inhibition, % at 2.35 µM; 0.069% of 330,000 active; AID 2099;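 active means more than half of a compound's replicate wells show inhibition beyond 50%, single wells judged on their own value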;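 further: signal counts dimethyl H3K9 product captured on neutravidin plate; 0% = median of DMSO wells and 100% = 0.3 times that DMSO median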
# proKLK7 act = activators of human kallikrein-7 zymogen | P49862 | activation, % at 7 µM | 0.9% of 370,000 active | purified proKLK7, EDANS-DABCYL substrate fluorescence; 100% is mature enzyme control, 0% vehicle | AID 652039;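 active means activation above the mean of all tested compounds plus 3 SD, computed per campaign excluding outliers beyond control limits, cut at about 13% in these data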
# Target sequence (P49862 whole entry, looked up): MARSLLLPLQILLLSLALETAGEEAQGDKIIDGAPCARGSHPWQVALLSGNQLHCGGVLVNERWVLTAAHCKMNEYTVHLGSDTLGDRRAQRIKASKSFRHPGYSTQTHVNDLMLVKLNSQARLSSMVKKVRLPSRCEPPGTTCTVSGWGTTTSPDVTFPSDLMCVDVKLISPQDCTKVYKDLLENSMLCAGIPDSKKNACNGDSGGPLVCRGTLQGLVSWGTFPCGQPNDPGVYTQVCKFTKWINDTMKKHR
# PG9 binder = PG9 antibody binding by small molecule. AID 624416. TR-FRET gp120-PG9 antibody binding. inhibition, % at 6.7 µM. 0.43% of 360,000 active; in the data active means inhibition above about 8.5%
# PP1 inh = counter-screen for PP5 inhibitors: inhibitors of human PP1-alpha; inhibition, % at 6.7 µM; P62136; 0.9% of 320,000 active; purified PP1alpha, OMFP fluorescence;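 active means inhibition above the mean inhibition of all tested compounds plus 3 SD, computed separately for each screening campaign, cut at about 15% in these data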
# Target sequence (P62136 whole entry, looked up): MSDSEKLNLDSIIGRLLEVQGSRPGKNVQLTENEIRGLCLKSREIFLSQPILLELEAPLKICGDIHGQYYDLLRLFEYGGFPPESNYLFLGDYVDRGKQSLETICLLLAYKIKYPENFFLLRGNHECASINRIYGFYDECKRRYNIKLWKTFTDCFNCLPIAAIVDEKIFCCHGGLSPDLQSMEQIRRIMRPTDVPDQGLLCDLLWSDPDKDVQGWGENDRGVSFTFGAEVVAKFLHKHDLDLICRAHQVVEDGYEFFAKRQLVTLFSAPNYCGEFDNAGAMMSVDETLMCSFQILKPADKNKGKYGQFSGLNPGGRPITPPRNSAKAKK
# PP5 inh = PP5 (human) phosphatase inhibition; P53041; purified PP5c, OMFP substrate fluorescence; inhibition, % at 6.7 µM; 0.18% of 320,000 active;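 active means inhibition above the campaign's mean inhibition across all tested compounds plus 3 SD, cut at about 9.5% in these data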;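 further: 0% = DMSO only and 100% = 100 µM cantharidin control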
# Rev-erbA mod = modulators of human Rev-erb alpha DNA binding. P20393. Rev-erbα–FITC-DNA binding, fluorescence polarization, 90 min. activity, % at 10 µM. 0.79% of 370,000 active;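 active means activity above about 14%, limit read from the data; passing the limit was not always enough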;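 further: 0% = DMSO wells with 35 nM protein and 100% = DMSO wells with 750 nM protein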
# PP1 inh confirm = human PP1 phosphatase inhibition, confirmation | inhibition, % at 6.7 µM | 52% of 1,900 active | purified PP1alpha, OMFP substrate fluorescence | shares compounds with PP1 inh | AID 2358;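 active means mean PP1 inhibition above a set limit taken from the earlier primary screen, cut at about 15% in these data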
# PP5 inh counter = counter-screen for PP1 inhibitors: human PP5 phosphatase inhibition; shares compounds with PP1 inh; 4% of 1,900 active; inhibition, % at 6.7 µM; purified PP5c, OMFP fluorescence;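 active means mean PP5 inhibition over triplicate wells above about 9.5% taken from the earlier PP1 screen, limit read from the data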
# An asterisk follows results filed as active; nt = not tested or not shown.
SMILES,JMJD2C inh,proKLK7 act,PG9 binder,PP1 inh,PP5 inh,Rev-erbA mod,PP1 inh confirm,PP5 inh counter
Cc1ccc2nc(NCCC(=O)O)nc(-c3ccccc3)c2c1,-7.3,2.1,-0.4,-1.6,1.1,-4.5,nt,nt
O=C(/C=C/c1ccccc1)NC(=S)NNC(=O)Cc1cccs1,-1.8,-1.0,-1.6,23.7*,-0.6,2.5,17.3*,-4.5
CCCCN1CCN(C2=Nc3ccccc3Sc3ccccc32)CC1,nt,0.5,nt,nt,nt,-0.2,nt,nt
CC(C)CC(=O)Nc1ccc(C(=O)Cn2nc(C(=O)O)c3ccccc3c2=O)cc1,-24.6,-0.3,0.5,20.3*,1.9,5.5,23.1*,0.2
CCC(=O)Nc1nnc(/C=C/c2ccc(OC)cc2)s1,-5.9,-316.8,-1.9,22.5*,2.8,1.1,4.1,-0.7
COc1cccc(/C=N/Nc2cc(-n3nc(C)cc3-c3ccccc3)ncn2)c1O,-4.8,-1.0,-0.4,20.7*,2.9,-5.6,31.5*,-1.3
COc1ccc(Cn2cc(CN3[C@H](C)COc4cc(Br)ccc4S3(=O)=O)nn2)cc1,nt,1.0,nt,nt,nt,4.2,nt,nt
O=C(C(=O)N1CCC(CNS(=O)(=O)c2ccc(F)c(F)c2)CC1)c1cc2ccccc2o1,nt,0.3,-0.2,nt,nt,-1.0,nt,nt
CCOCCCn1cnc2c3cc(F)ccc3n(C)c2c1=O,-6.0,0.8,-0.2,-2.5,-2.8,0.1,nt,nt
CC(=O)OCCCN1c2ccccc2Nc2nnc(-c3ccccc3)cc21,-1.0,0.0,0.0,28.8*,-0.2,-2.1,28.5*,-2.7
COc1ccc(C(=O)Nc2ccc(-c3nnn(CC(=O)NCc4ccco4)n3)cc2)cc1,5.5,0.1,1.3,20.2*,-3.3,-0.3,23.7*,-2.0
COc1ccc(OCc2nn3c(-c4ccccc4)nnc3s2)cc1,nt,0.3,nt,nt,nt,-1.8,nt,nt
NCCCC(C(=O)O)N(C(=O)OCc1ccccc1)C(=O)OCc1ccccc1 (stereo not drawn),nt,-0.2,0.3,nt,nt,2.8,nt,nt
Cc1nc2c(C(=O)NCCC(C)C)c[nH]n2c(=O)c1Cl,-2.8,-0.2,-3.0,2.8,-1.0,-4.5,nt,nt
COc1ccc2nc3cc(Cl)ccc3c(Nc3cc(CN4CCCC4)c(O)c(CN4CCCC4)c3)c2n1,1.1,6.4,-8.8,32.4*,8.2,8.9,1.2,-0.9
O=c1c2sc3nc(N4CCOCC4)c4c(c3c2ncn1-c1ccccc1)CCCC4,-2.0,-13.2,1.1,6.2,1.6,3.2,nt,nt
O=C(Nc1ccc(N2CCCC2)cc1)c1ccccc1[N+](=O)[O-],-0.1,-0.2,-2.8,19.0*,1.3,5.3,-4.4,-2.5
Cc1ccc(C(C)C)c(OCc2ccc(C(=O)N/N=C/c3cccc(O)c3O)cc2)c1,10.7,-0.5,-1.3,23.2*,1.8,0.8,17.7*,-0.4
Cc1ccccc1C(=O)Nc1cccc(C(=O)N/N=C/c2cc(Cl)cc([N+](=O)[O-])c2O)c1,27.4,-0.5,-3.0,19.0*,1.6,0.5,18.3*,-3.8
Cc1ccccc1C1CCC2(CC1)CCN(CC[C@@H](O)c1ccccc1)C2=O (stereo partly drawn),nt,nt,nt,nt,nt,-3.5,nt,nt
CCN(CC)C(=O)/C(=C/c1cn(S(=O)(=O)N(C)C)c2ccccc12)NC(=O)c1ccc(OC)cc1,-7.7,-0.1,-0.4,27.1*,-0.2,3.0,22.5*,-2.0
CN1CCCCC(NC(=O)c2ccc(F)c(F)c2)C1=O (stereo not drawn),nt,0.0,-2.0,nt,nt,-2.2,nt,nt
Cc1ccc(CNC(=O)c2ccc(N3CCC4(CC3)CC(c3cccc(Br)c3)=NO4)c(NC(=O)c3c(Cl)cccc3Cl)c2)cc1,-2.1,-0.9,0.1,21.3*,-0.5,2.6,13.6,-1.7
O=c1c2c(-c3ccco3)csc2nc(SCc2cn3cccnc3n2)n1-c1ccccc1,27.6,-3.1,3.3,28.9*,2.1,-11.3,20.9*,0.4
Nc1cccc2c1C(=O)N(C(=O)/C=C/c1ccc(F)cc1)C2=O,-14.4,2.7,-0.1,-1.3,-1.8,6.2,nt,nt
SMILES,JMJD2C inh,proKLK7 act,PG9 binder,PP1 inh,PP5 inh,Rev-erbA mod,PP1 inh confirm,PP5 inh counter
CCN1CCCCC(NC(=O)c2ccc(Cl)cc2Cl)C1=O (stereo not drawn),nt,0.6,nt,nt,nt,7.9,nt,nt
COc1ccccc1CNC(=O)C(NS(=O)(=O)c1ccc2c(c1)oc(=O)n2C)C(C)C (stereo not drawn),-1.7,-0.1,0.6,26.6*,0.1,-4.6,-2.6,-1.1
C#CCCC(=O)Nc1sc2c(c1-c1nc3ccccc3s1)CCN(C(C)C)C2,nt,nt,nt,nt,nt,1.5,nt,nt
O=C1Nc2cc(C(=O)N3CCN(c4ccccc4F)CC3)ccc2NC1CSCc1ccccc1F (stereo not drawn),8.2,nt,nt,18.5*,1.3,nt,32.5*,1.0
COc1ccc(-n2c(COc3ccc(Cl)cc3)nnc2SCc2ccc(C#N)cc2)cc1,-2.3,0.5,0.8,19.8*,5.2,-2.8,5.2,5.9
O=C(Nc1nc(-c2ccccn2)cs1)c1cccc(S(=O)(=O)N2CCOCC2)c1,-6.4,0.3,1.8,29.9*,6.1,-3.5,31.8*,9.4
COC(=O)C1CN(C2CC2)CCS(=O)(=O)N1Cc1cn(Cc2ccc(F)cc2)nn1 (stereo not drawn),nt,1.0,nt,nt,nt,-5.9,nt,nt
O=[N+]([O-])c1ccc(-c2nc3ccc([N+](=O)[O-])cc3[nH]2)cc1,-6.8,0.3,-0.7,-1.8,2.4,-2.8,nt,nt
CCOC(=O)C1=C(C(=O)OCC)C2N(Cc3ccccc3)c3ccccc3[C@@]23C[C@@H](C(=O)OC)N(S(=O)(=O)c2ccc(C(F)(F)F)cc2)C3=N1 (stereo partly drawn),nt,0.1,-1.6,nt,nt,-1.5,nt,nt
COC(=O)c1ccc(NC(=O)c2ccc3c(c2)NC(=O)C2CCCN32)cc1 (stereo not drawn),9.3,nt,nt,34.4*,7.1,nt,27.3*,6.6
CC1CC(Nc2ccccc2)=CC(=O)O1 (stereo not drawn),-3.2,3.7,-1.1,-2.6,2.7,-0.5,nt,nt
COc1cc(/C=C2/NC(=O)N(CC(=O)Nc3ccc(C)cc3)C2=O)ccc1Oc1ccc([N+](=O)[O-])cn1,3.6,-0.4,-0.5,19.4*,-1.2,-6.5,23.4*,-2.2
COC1=C[C@H](C(=O)NCc2ccc(OC)cc2)C(C)C(c2ccccc2)CC1=O (stereo partly drawn),nt,-0.2,nt,nt,nt,-9.2,nt,nt
CCCCN(C)C(=O)CSc1nnc(-c2cc(OC)c(OC)c(OC)c2)o1,nt,-0.3,nt,nt,nt,0.6,nt,nt
O=C1Nc2ccc(C(F)(F)F)cc2N2CCCC12 (stereo not drawn),-17.2,nt,nt,4.0,6.5,nt,nt,nt
COc1ccc(C)cc1NC(=O)c1cc2c(s1)CCC2,-5.4,0.5,-4.7,18.1*,1.5,5.0,-1.1,-2.3
O=C1C=C(O)c2c(O)cc(O)c(O)c2C1=O,-12.6,0.2,-34.6,57.0*,4.5,-29.9,36.9*,-6.7
CCOC(=O)c1sc(N2C(=O)C(O)=C(C(=O)c3ccco3)C2c2ccc(C)o2)nc1C (stereo not drawn),0.5,0.0,-0.7,23.0*,3.0,3.8,23.2*,1.7

# Screens from PubChem BioAssay.
